# Bioassay records as filed in PubChem.
# HSP90 inh – blocks HSP90-mediated luciferase refolding in reticulocyte lysate; Rabbit reticulocyte lysate, luciferase refolding luminescence, 3 h; inhibition, % at 5.6 µM; 290,000 tested, 0.91% active;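 active means inhibition above the screen-wide mean plus 3 SD, computed separately per campaign, cut at about 16% in these data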;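 further: 0% = DMSO wells and 100% = 60 µM geldanamycin wells; inhibitors lower the luminescence because luciferase stays unfolded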
# SENP8 block-1 – SENP8 (human) protease inhibition; Q96LD8; recombinant SENP8, Nedd8 substrate fluorescence; inhibition, % at 20 µM; 360,000 tested, 0.64% active; AID 602440; in the data active means inhibition mostly above about 40%, no sharp cut-off; inactive means mostly below about 27%
# Target sequence (Q96LD8 whole entry, looked up): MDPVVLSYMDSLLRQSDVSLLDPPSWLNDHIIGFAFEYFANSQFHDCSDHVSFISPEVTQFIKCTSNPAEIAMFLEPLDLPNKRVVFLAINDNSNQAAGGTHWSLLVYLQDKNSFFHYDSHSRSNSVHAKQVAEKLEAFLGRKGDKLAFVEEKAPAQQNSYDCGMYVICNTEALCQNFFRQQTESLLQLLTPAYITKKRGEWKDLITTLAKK
# SENP6 block – blocks the human protease SENP6; AID 2599; 330,000 tested, 1.8% active; Q9GZR1; inhibition, % at 10 µM; Recombinant SENP6 catalytic domain, aminoluciferin luminescence;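 active means inhibition above about 50% at the single tested dose, limit read from the data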;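 further: plate controls were DMSO wells with enzyme for no effect and DMSO wells lacking enzyme for full effect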
# SENP8 block-2 – SENP8 protease inhibition | Q96LD8 | inhibition, % at 10 µM | purified SENP8, Z-RLRGG-aminoluciferin cleavage, luminescence | AID 2540 | 330,000 tested, 1.2% active; in the data active means inhibition above about 50%
# SENP7 block – blocks the human protease SENP7 | inhibition, % at 5 µM | Q9BQF6 | 330,000 tested, 1.5% active | recombinant SENP7, Z-RLRGG-aminoluciferin luminescence, 40 min;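 active means inhibition above about 50% at the single test dose, limit read from the data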;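 further: plate controls were DMSO with enzyme for no effect and no enzyme buffer wells for full effect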
# Target sequence (Q9BQF6 706-1050 limits assumed): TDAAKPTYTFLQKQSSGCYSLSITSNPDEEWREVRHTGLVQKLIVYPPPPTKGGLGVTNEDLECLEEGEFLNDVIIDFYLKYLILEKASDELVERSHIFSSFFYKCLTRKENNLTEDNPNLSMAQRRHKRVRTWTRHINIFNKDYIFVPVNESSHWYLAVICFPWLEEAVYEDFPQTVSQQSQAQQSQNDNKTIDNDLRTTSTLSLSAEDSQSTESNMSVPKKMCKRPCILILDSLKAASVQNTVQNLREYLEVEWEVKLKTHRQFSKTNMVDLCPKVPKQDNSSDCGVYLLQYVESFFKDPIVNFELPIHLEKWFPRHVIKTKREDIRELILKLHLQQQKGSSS
# SENP8 inh conf – SENP8 (human) inhibition, single concentration confirmation; 1,400 tested, 15% active; purified SENP8, Nedd8-AMC/pro-Nedd8 cleavage fluorescence, 30 min; inhibition, % at 25 µM; shares compounds with SENP8 block-1; in the data active means inhibition mostly above about 39%, no sharp cut-off; inactive means mostly below about 34%
# The depositor's hits bear a star; nt = no result given. Sampled rows, rich in hits. Any-hit rate of the full collection: about 2.7%.
SMILES,HSP90 inh,SENP8 block-1,SENP6 block,SENP8 block-2,SENP7 block,SENP8 inh conf
Cc1cc(-c2nnc(CCC(=O)N(CC3CC3)CC3CCCO3)o2)no1 (configuration not stated),3,18,-8,-10,-11,nt
Oc1c(Br)cc(Br)cc1C=NCc1ccccc1,-3,-20,8,7,-3,nt
Cc1ccc(CNCC(O)(c2ccccc2)c2ccc(F)cc2)cc1 (configuration not stated),2,2,0,2,5,nt
Cc1cc(=O)oc(C)c1C(=O)Nc1cccc2ccccc12,4,43*,12,0,2,17
CCOc1ccccc1C(=O)N(CCC(=O)OC)c1ccccn1,4,43*,-9,-4,-5,16
C/C(=N\Nc1cccc2cccnc12)c1ccc(N)cc1,2,-6,-4,-3,7,nt
CC1Cc2cc(-c3csc(NC(=O)Cc4cccs4)n3)ccc2N1S(C)(=O)=O (configuration not stated),-2,4,-14,5,1,nt
COCCSc1ccccc1C(=O)N1CCc2ccccc21,0,13,-11,-2,4,nt
COc1ccc(C2CC3(CC(C)(C)NC(SC)=N3)Oc3cc(O)cc(C)c32)cc1 (configuration not stated),-1,44*,6,-10,4,9
CC1CN(c2ccc([N+](=O)[O-])c(NCCOc3ccccc3)c2)CC(C)N1 (configuration not stated),1,38*,-15,1,1,6
COC(=O)[C@@]1(Cc2ccc(OC)cc2)[C@H]2c3cc(C(=O)N(C)C)n(Cc4c(CO)[nH]cc(C)c4=O)c3C[C@H]2CN1C(=O)c1ccccc1,nt,-12,-10,0,5,nt
COc1ccc(CCNC(=O)CCC(=O)N2CCN(S(=O)(=O)c3ccccc3)CC2)cc1OC,1,48*,-16,-10,-5,-5
CCOC(=O)c1sc(N2N=C(C)C(N=Nc3cccc(C)c3)C2=O)nc1C (configuration not stated),1,17,-6,0,3,nt
Cc1ccc(C)c(Nc2c([N+](=O)[O-])cc(C(=O)N3CC(=O)Nc4ccccc43)cc2[N+](=O)[O-])c1,2,60*,-6,-7,0,20
CC1(C)C=C2C(=NN(c3ccccc3)C(N)=C2C#N)CO1,-1,54*,24,36,10,97*
CCc1nnc(NS(=O)(=O)c2ccc(Nc3ccc([N+](=O)[O-])c4nonc34)cc2)s1,-2,45*,22,-2,2,30
COc1cc(C)c(C(=O)Oc2cc(C)c(C(=O)O)c(O)c2C)c(OC)c1C,0,44*,-5,-13,12,15
O=C(CNC(=O)c1ccco1)Nc1ccc(OC(F)F)cc1,-1,15,nt,nt,nt,nt
COc1ccc(O)cc1,nt,48*,-1,7,-2,6
Cc1nnc(N/N=C/c2ccc([N+](=O)[O-])cc2)n1N,0,27,-1,8,4,nt
CCN(CC)C(=O)Cc1ccccc1,nt,42*,-22,0,-6,14
NC(=O)CC(NC(=O)c1ccccc1)c1ccc(NC2CCCCC2)c([N+](=O)[O-])c1 (configuration not stated),nt,43*,-16,-10,9,18
O=C(COc1ccccc1)NCc1cccs1,-2,42*,-3,-9,-8,12
COc1ccccc1C(=O)O/N=C(\N)c1ccccc1Cl,-7,8,6,12,2,nt
O=c1c(Cl)cc(Cl)nn1-c1ccccc1,-3,8,-6,-2,-1,nt
SMILES,HSP90 inh,SENP8 block-1,SENP6 block,SENP8 block-2,SENP7 block,SENP8 inh conf
O=C(O)c1ccccc1-c1ccccc1C(=O)Nc1ccc2c(c1)CCC2,0,11,-6,1,-4,nt
CCOC(=O)CCC(=O)N1CCOCCOCCOCC1,5,13,1,-4,-4,nt
COc1ccccc1/C=N\Nc1ccccc1[N+](=O)[O-],1,50*,94*,90*,99*,6
CCOC(=O)C1(C)C=C(Nc2ccc(O)cc2)C(=O)N1c1ccc(O)cc1 (configuration not stated),0,61*,4,-2,13,16
COC(C(=O)Nc1cccc([N+](=O)[O-])c1)c1ccccc1 (configuration not stated),4,12,8,4,11,nt
CCc1cccc(C)c1NC(=O)CN(C)Cc1cccc(F)c1,-7,14,-18,-1,4,nt
COc1cc(OC)c([N+](=O)[O-])cc1/C=N/NC(=O)c1ccncc1,-1,43*,-4,3,1,97*
CCN(CC)S(=O)(=O)c1ccc2c(c1)nc(SCC(=O)NC1CC1)n2-c1ccccc1OC,-3,43*,-9,4,2,26
O=C1CC(N(O)c2ccccc2)C(=O)N1c1cc(Cl)cc(Cl)c1 (configuration not stated),3,44*,-6,-11,-1,17
CC/C(=N/Nc1ccccc1C)c1cnnc(SC)n1,-4,11,27,0,7,nt
COc1cccc(-c2cc(C(=O)N3CCc4ccccc4C3)no2)c1,5,58*,35,3,7,78*
CC(C)CCSc1cc(NCCO)c([N+](=O)[O-])c2nonc12,3,49*,34,-4,-6,27
NC(=O)CC(NC(=O)c1ccccc1)c1ccc(NCCc2ccc(Cl)cc2)c([N+](=O)[O-])c1 (configuration not stated),nt,44*,1,-5,1,-1
CC(=O)c1sc(NC(=O)c2c(F)cccc2F)nc1-c1ccccc1,-3,-10,-23,-8,-8,nt
O=C(c1ccccc1)[C@@H]1[C@@H](C(=O)c2ccc(F)cc2)[C@@]2(C(=O)Nc3ccccc32)[C@H]2c3ccccc3C=CN12,7,54*,64*,28,13,66*
Fc1ccc(-c2cc(-c3ccccc3)nc(-n3cccn3)n2)cc1,1,16,-13,1,-3,nt
CCCc1ccc(C(=O)NNc2ccc(F)cc2)cc1,-4,47*,-10,-14,10,8
Cc1[nH][nH]c(=O)c1C(c1cc(Br)ccc1O)c1c(C)[nH][nH]c1=O,2,42*,15,4,4,39
O=C(CSc1nc2ccccc2c(=O)[nH]1)Nc1cccc([N+](=O)[O-])c1,1,15,-3,11,2,nt
COC(=O)c1sc(NC(=O)c2ccc([N+](=O)[O-])o2)c(C#N)c1C,-1,42*,3,-1,11,12
CC(O)/C=C/C1OC(=O)CC1Nc1ccc(C=O)cc1 (configuration not stated),2,52*,3,-7,1,15
CCOC(=O)c1cc([N+](=O)[O-])cc([N+](=O)[O-])c1Sc1ncnc2nc[nH]c12,nt,63*,nt,nt,nt,34
O=C(CCS(=O)(=O)c1cccc2nonc12)NCCc1ccccc1,0,41*,8,1,11,12
Cc1oc(-c2ccccc2)nc1C(=O)OCC(=O)NCc1ccc(Cl)cc1,nt,-10,-23,-18,-11,nt
